According to PubChem BioAssay AID1347043 (National Center for Advancing Translational Sciences (NCATS), 2019):
The whole screen tested about 76,000 compounds, of which about 1,900 (2.5%) were called active. Inconclusive results (about 5%) are left out. Calls follow the shape of the dose curve; as a rule, active = well fitted inhibition curve with a large enough effect; inconclusive = small, poorly fitted or top-dose-only effect; inactive = flat fitted curve, though single readings scatter. What follows is part of a selection rich in actives, with near analogues and random picks from the rest.

molecular target: Luciferin 4-monooxygenase (Photinus pyralis) (UniProt P08659); assay: Firefly luciferase inhibition profiling of diverse chemical library using quantitative high-throughput screening; also: nearly all actives have a fitted effect of over 65% in size; conditions: purified P. pyralis luciferase, luminescence, biochemical; series mostly up to 115 µM
Sequence (P08659 whole entry, looked up): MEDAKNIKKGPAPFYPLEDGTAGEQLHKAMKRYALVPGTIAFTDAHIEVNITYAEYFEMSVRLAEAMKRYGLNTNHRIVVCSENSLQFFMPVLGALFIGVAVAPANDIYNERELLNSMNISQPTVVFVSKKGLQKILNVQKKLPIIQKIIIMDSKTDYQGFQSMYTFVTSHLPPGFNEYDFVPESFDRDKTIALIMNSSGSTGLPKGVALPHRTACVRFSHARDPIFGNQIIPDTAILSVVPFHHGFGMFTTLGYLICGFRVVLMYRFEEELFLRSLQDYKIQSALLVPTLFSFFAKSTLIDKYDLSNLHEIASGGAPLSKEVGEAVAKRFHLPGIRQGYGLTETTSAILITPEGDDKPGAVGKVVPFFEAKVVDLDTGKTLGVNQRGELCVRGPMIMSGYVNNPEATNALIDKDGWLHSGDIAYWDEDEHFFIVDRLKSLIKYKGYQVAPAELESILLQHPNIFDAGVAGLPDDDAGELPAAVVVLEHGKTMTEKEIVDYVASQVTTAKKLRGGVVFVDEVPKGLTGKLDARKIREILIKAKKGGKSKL
Excerpt: Firefly (Photinus pyralis) luciferase is one of the most commonly used transcriptional reporters for a number of reasons. It is considered one of the more dynamically responsive reporters - that is, responsive to changes in reporter transcription - as it requires no post-translational modifications and is enzymatically active directly after protein synthesis (Wood, 1998). Additionally, the half-life of the luciferase protein is short relative to other reporter-gene products (Wood, 1995). Whereas reporters with long half-lives potentially allow for increased signal due to accumulation of reporter-gene product, once accumulated in the cell, dynamic changes in reporter-gene expression may be difficult to detect(Fan and Wood, 2007; Almond et al., 2004). It has been shown that wild-type P. pyralis luciferase has a half-life of approximately four hours in mammalian cells (Thompson et al., 1991). Firefly luciferase reporter-gene assays are also generally considered one of the most sensitive assay types (Wood, 1995; Wood, 1998). Although light produced in a bioluminescence reaction is of lower intensity than that produced during fluorescence emission, this is offset by little to no background light inherent to luminescent assays. Thus the luciferase reporter can be expressed at much lower levels than fluorescent proteins while still providing robust signal. However, it was initially observed, in 1991, by Thompson et al., that compounds that resemble the substrates of firefly luciferase (FLuc) can act as competitive inhibitors of the enzyme, and that these compounds, upon interaction with luciferase in the cell, can actually stabilize the protein and increase its half-life. Accumulated intracellular FLuc protein can be measured as an increase in luminescence signal, upon addition of detection reagents (which contain high concentrations of FLuc substrates) commonly used in high-throughput screening. In cell-based reporter gene assays that use FLuc as the reporter gene to quantitate the potential influence of a given compound against the target biology, this apparent increase in luminescence can mistakenly be interpreted as identification of a compound that is active against the target of interest. FLuc inhibitory compounds that stabilize the FLuc protein will give an identical read-out, making it difficult to distinguish compounds that are active against the target from those active against FLuc. In summary, the results generated here constitutes a valuable resource for the scientific community and provides insight on identifying compounds with inhibitory activity for the commonly-used reporter, firefly luciferase. References: -Almond, B., Zdanovsky, A., Zdanovskaia, M., Ma, D., Stecha, P., Paguio, A., Garvin, D., and Wood, K. (2004). Introducing the Rapid Response Reporter Vectors. Promega Notes 87, 18-22. -Fan, F., and Wood, K.V. (2007). Bioluminescent assays for high-throughput screening. Assay Drug Dev Technol 5, 127-136. -Thompson, J.F., Hayes, L.S., and Lloyd, D.B. (1991). Modulation of firefly luciferase stability and impact on studies of gene regulation. Gene 103, 171-177. -Wood, K.V. (1998). The chemistry of bioluminescent reporter assays. Promega Notes 65, 14-20. -Wood, K.V. (1995). Marker proteins for gene expression. Curr Opin Biotechnol 6, 50-58.
Reagents: 50mM Tris acetate, pH 7.5; 10mM Mg acetate; 10uM D-luciferin (Sigma #L9504); 10uM ATP; 0.01% Tween-20; 0.05% BSA; 10nM P. pyralis luciferase (Sigma #L9506) Control compounds used were two known firefly luciferase inhibitors (compounds (2) and (5) in Auld et al., 2010), and DMSO. Assay Summary: Three microliters containing firefly luciferase substrates in buffer (final concentrations: 50mM Tris acetate, pH 7.5, 10mM Mg acetate, 0.01% Tween-20, 0.05% BSA, 10uM D-luciferin, and 10uM ATP) are dispensed into each well of a Greiner white, solid-bottom 1536-well format plate using a flying reagent dispenser (FRD). […]

Potency, active:
COc1ccc(C(=O)NCCC2CCN(C(=O)Nc3cc(F)ccc3F)CC2)cc1 25.1 µM, COc1ccc(Nc2nc(-c3cccc(OC)c3OC)no2)cc1 22.4 µM, CCNC(=O)C1C(c2cccc(NC(=O)c3ccc(OC)cc3)c2)OC(=O)N1Cc1ccc(C)cc1 (stereo unspecified) 11.2 µM, Cc1ccc(-c2nc(C(=O)N3CCN(c4ccccn4)CC3)no2)cc1 14.1 µM, O=C(NCCc1ccccc1)c1ccc2c(c1)OCCN(CCC(F)(F)F)C2 39.8 µM, COCCc1noc(CC2CCOC3(CCN(C(=O)Nc4ccc5c(c4)OCCO5)CC3)C2)n1 (stereo unspecified) 35.5 µM, CCN1CCN(C(=O)C23CCCC=C2N(C2CCCC2)C(=O)CC3)CC1 (stereo unspecified) 39.8 µM, Cc1ccc(C2Cn3nnc(C(=O)N4CCC(C(=O)NCCc5ccccc5)CC4)c3CO2)cc1 (stereo unspecified) 12.6 µM, CN1c2cc(C(=O)Nc3ccc(F)cc3)ccc2C(=O)N2CCCCC21 (stereo unspecified) 25.1 µM, Clc1ccc2oc([C@H]3CCN(Cc4ccccc4)C3)nc2c1 20 µM, Cc1cccc(-c2noc([C@@H]3Cc4nc[nH]c4CN3C(=O)Nc3ccccc3)n2)c1 50.1 µM, Fc1ccc(Nc2nc(-c3ccccc3F)no2)cc1 2.82 µM, Cc1nn(-c2ccc(C(C)(C)C)cc2)c(C)c1[C@@H]1C=C[C@@H](NC(=O)c2ccco2)C1 14.1 µM

Potency, inactive:
CN(C)C(=O)CC(O)c1cc2n(n1)CCN(C(=O)Cc1ccsc1)C2 (stereo unspecified), Cc1cc(CN(C)C(=O)c2cc(COc3ccc(F)cc3F)on2)n[nH]1, CC(C)NC(=O)N1CCC[C@@H](O)[C@H](NC(=O)c2ccc(OCC(N)=O)cc2)C1, O=C(Nc1cccc(Br)c1)C1CC(=O)N(c2n[nH]c3cccc(F)c23)C1 (stereo unspecified), Cc1cccc(C(=O)N2CCCC(C(=O)N3CCN(c4ccccn4)CC3)CCNC(=O)CC2)c1 (stereo unspecified), Cc1cc(C)cc(C(=O)NC2CCN(c3cc(-c4cccs4)[nH]n3)C2)c1 (stereo unspecified), CCOc1cccc(CNC(=O)c2ccc3c(c2)N(S(C)(=O)=O)CC3)c1, CC(=O)N1CCC(C(=O)NCC2CCN(c3cc(-c4ccc(C)cc4)[nH]n3)CC2)CC1, COc1ccc(CN2CCc3nn(CC4CC4)c(=O)n3CC2)cc1, CC1(c2noc(C3CCOCC3)n2)CCN(Cc2ccc(OCC(N)=O)cc2)CC1, O=C(NCc1ccccn1)C1CN(S(=O)(=O)c2cccs2)CC12CCCCC2 (stereo unspecified), Cc1cn2nc(C(=O)N3CCC(NC(=O)c4ccc(C#N)cc4)CC3)cc2c(=O)[nH]1, CC(C)COc1cc(=O)n2c(c1C(=O)NCCCN1CCOCC1)CCCCC2, O=C(c1ccccc1C1CCNC1)N1CCC(Nc2ncccn2)CC1 (stereo unspecified), Cc1ccc2nc(CO[C@H]3CN(C4CCOCC4)C[C@H]3F)[nH]c2c1, COc1ccc(C)cc1NC(=O)Cn1nc2n(c1=O)CCCC2, COc1ccccc1OCc1cc(C(=O)NCc2n[nH]c3c2CCC3)n[nH]1, CN(Cc1ccccc1)Cc1cc(CC2(NCc3ccc(OC(F)(F)F)cc3)COC2)no1, O=C(c1ccccc1-n1cccn1)N1CCN(Cc2ccccc2CO)CC1, COCCc1noc(CC2CCOC3(CCN(C(=O)C4CCCC4)CC3)C2)n1 (stereo unspecified), Cc1cc(C)cc(C(=O)Nc2ccc3c(N4CCCC4)ncnc3c2)c1, O=C(CCC1CCCC1)N1CCC2(CC1)CC(O)CCO2 (stereo unspecified), COCCCN(CCC(=O)N1CCC(C)CC1)C(=O)c1cc(C)oc1C, O=C(Nc1cccc(F)c1)c1cc2n(n1)CC(c1ccc(Cl)cc1)OC2 (stereo unspecified), COc1ccc(C2Cn3nnc(C(=O)N4CCC(C(=O)NCC5CCCCC5)CC4)c3CO2)cc1 (stereo unspecified), CCc1cccc(C)c1NC(=O)Cn1ccn2nc(-c3ccc(F)cc3)c(CO)c2c1=O, COc1ccccc1CN1CCN(C(=O)CCC[C@H]2NC[C@@H]3C[C@H]2CN(Cc2ccccc2)C3)CC1, C[C@@H](NC(=O)C1=C[C@@H](NC(=O)CC2(CC(=O)O)CCCC2)[C@@H](O)[C@H](O)C1)C(N)=O, CC(C)CCN1C(=O)CC[C@]2(C(=O)N3CCN(CC(C)C)CC3)CCCC[C@@H]12, CC[C@H]1CN(C(=O)Nc2ccccc2)CC[C@H]1CC(=O)Nc1ccccc1, COc1ccc(S(=O)(=O)N2CCc3c(C(=O)NCc4ccncc4)cccc32)cc1, O=C(NCC1Cn2cccc2C(=O)N1Cc1ccccc1)c1ccc(F)cc1 (stereo unspecified), O=C(NC1CCCN(c2cc(-c3ccccc3)[nH]n2)C1)c1cccc(Cl)c1 (stereo unspecified), CCOC(=O)C1CCN(C(=O)c2ccc(-c3ccc(N4CCCCCC4)nc3)cc2)CC1, COCCNC(=O)CCc1c(C)nn(-c2ccccc2)c1Oc1ccccc1F, CN1C(=O)CC(C(=O)O)C12CCN(CCc1ccccn1)CC2 (stereo unspecified), C[S+](=O)([O-])c1cccc(-c2ncc3c(n2)OCCN(Cc2ccc(F)cc2F)C3=O)c1, CN(C)c1ccc(C(=O)N2CCN(C(=O)c3nnn4c3COC(c3ccc(Cl)cc3)C4)CC2)cc1 (stereo unspecified), CN(Cc1ccccc1F)Cc1ccccc1F, Cc1nn(Cc2ccccc2)c(C)c1[C@@H]1C=C[C@@H](NC(=O)NC2CCCCC2)C1, O=C(Nc1ccc([C@@H](O)[C@H]2COCC(=O)N2Cc2ccccc2F)cc1)c1ccccc1, Cc1ccc(CN2CC[C@@](C)(O)[C@H](N3CCCC3)C2)s1, CN(c1ccccc1)c1cc(=O)c2ccnc(-c3ccc(CO)cc3)c2o1, CCCN1C(=O)Cc2cc(C(=O)NC3CC3)ccc21, CC(=O)N1CCC(Cc2ccc(C(=O)NC3CC3)cc2)CC1, COc1cc(-c2noc(-c3nc(-c4ccc5c(c4)OCO5)no3)n2)cc(OC)c1OC, CN(C)c1cccc(-c2ncc3c(n2)OCCN(Cc2ccc(F)cc2F)C3=O)c1, COc1ccc(CCC(=O)N2CCC(c3n[nH]c(=O)n3-c3ccc(C)cc3)CC2)cc1
